This is an account of results in PubChem BioAssay (EPA / NIEHS).

SMILES strings stand for the structures. Inconclusive results are not listed. Some compounds were tested as several samples or in several runs, with calls that do not always agree. The source made the active and inactive calls. The calls were made as follows: active = hit-call score of the fitted dose curve at least 0.9, where 1 is the maximum; inconclusive = response in the unintended direction; inactive = score below 0.9.

The experiment can be described thus: Tanguay_ZF_120hpf_SWIM_legacy: (Legacy) Oregon State University Tanguay Lab 120 Hour Post-fertilization zebrafish Assay for Swim Bladder Malformation (AID 2283654).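 Also: swim bladder malformation in each larva scored yes or no under brightfield.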 On the procedure:
Tanguay_ZF_120hpf_legacy is a whole embryo, multiplexed endpoint assay using zebrafish larvae exposed for 120 hours post fertilization on a 96-well plate.Tanguay_ZF_120hpf_SWIM_legacy is one of one assay component(s) measured or calculated from the Tanguay_ZF_120hpf_legacy assay. It is designed to make measurements of zebrafish development as detected with brightfield microscopy of developing zebrafish embryos.Data from the assay component Tanguay_ZF_120hpf_SWIM_legacy was analyzed into 1 assay endpoints. This assay endpoint, Tanguay_ZF_120hpf_SWIM_legacy, was analyzed in the positive analysis fitting direction relative to DMSO as the negative control and baseline of activity. Using a type of morphology reporter, gain-of-signal activity can be used to understand changes in developmentals as they relate to the whole embryo. To generalize the intended target to other relatable targets, this assay endpoint is annotated to the zebrafish development intended target family, where the subfamily is swim bladder morphogenesis.
Zebrafish husbandry: Tropical 5D wild-type adult zebrafish were housed in at an approximate density of 1000 per 100 gallon tank at the Sinnhuber Aquatic Research Laboratory, Oregon State University, Corvallis, OR. Each tank was kept at standard laboratory conditions of 28C on a 14-h light/10-h dark photoperiod in fish water consisting of reverse osmosis water supplemented with a commercially available salt (Instant Ocean). Spawning funnels were placed into the tanks the night prior, and embryos were collected and staged. To increase bioavailability, the chorion was enzymatically removed using pronase (63.6mg/ml, >/= 3.5U/mg, Sigma-Aldrich: P5147) at 4 hours post fertilization (hpf) using a custom automated dechorionator.Chemical exposures: Six hpf dechorionated embryos were placed 1 embryo per well in a 96-well plate prefilled with 90 ul of EM using automated embryo placement systems (AEPS). Ten microliters of each row of dilution plate 2 was added to 2 exposure plates. The final DMSO concentration used was 0.64% (vol/vol). Thirty-two embryos were also exposed to 5uM trimethyltin chloride (positive control). Plates were sealed to prevent evaporation and foil covered to reduce light exposure and kept in a 28C incubator. Embryos were statically exposed until 120 hpf. At 24 hpf, embryos were assessed for photomotor response using a custom photomotor response analysis tool (PRAT) and for developmental toxicity endpoints (MO24: mortality at 24 hpf, DP: developmental progression, SM: spontaneous movement, and NC: notochord distortion). At 120 hpf, locomotor activity was measured using Viewpoint Zebralab and assessed for 18 endpoints. Zebrafish acquisition and analysis program (ZAAP), a custom program designed to inventory, acquire, and manage zebrafish data, was used to collect developmental endpoints as either present or absent (i.e., binary responses were recorded). If mortality occurred for an embryo (at either 24 or 120 hpf), the non-mortality endpoints were not measured.
Take `O=C1c2ccccc2C(=O)N1SC(Cl)(Cl)Cl`: the call was inactive.
Same read-out and setting: to `O=S1OCC2C(CO1)C1(Cl)C(Cl)=C(Cl)C2(Cl)C1(Cl)Cl` (stereo not given) belongs “inactive”.
By AC50 is commonly meant the concentration at which the activity in the assay is half-maximal. With `CC(C)(C)C(O)C(Oc1ccc(Cl)cc1)n1cncn1` (stereo not given), the AC50 is 47.1 µM (active) and the compound was called inactive.
For `CCc1ccc(C(=O)NN(C(=O)c2cc(C)cc(C)c2)C(C)(C)C)cc1`, the compound was called inactive.
As for `COP(=O)(OC)OC=C(Cl)Cl`, the result was inactive.
As for `CC(C)OC(=O)Nc1cccc(Cl)c1`, the compound was called inactive.
Same read-out and setting: to `CNC(=O)CSP(=S)(OC)OC` belongs “inactive”; to `CCOC1Oc2ccc(OS(C)(=O)=O)cc2C1(C)C` (stereo not given), “inactive”; to `Oc1ccc(Cl)cc1Cc1ccccc1`, “inactive”.
With `OCCOc1ccccc1`, the outcome was inactive.
Same read-out and setting: to `CCN(CC)C(=O)SCc1ccc(Cl)cc1` belongs “inactive”; to `C[C@H]1[C@H](c2ccc(Cl)cc2)SC(=O)N1C(=O)NC1CCCCC1`, “inactive”; to `CCC(C)Nc1c([N+](=O)[O-])cc(C(C)(C)C)cc1[N+](=O)[O-]` (stereo not given), “inactive”.
Still for that read-out and setting: to `CCCN(CCOc1c(Cl)cc(Cl)cc1Cl)C(=O)n1ccnc1` belongs “inactive”; to `Cc1[nH]c(=O)n(C(C)(C)C)c(=O)c1Cl`, “inactive”; to `O=C(NC(=O)c1c(F)cccc1F)Nc1ccc(OC(F)(F)C(F)OC(F)(F)F)c(Cl)c1` (stereo not given), “inactive”.
The same measure, in the same setting: to `CC1(C)C(C=C(Cl)Cl)C1C(=O)OC(C#N)c1ccc(F)c(Oc2ccccc2)c1` (stereo not given) belongs “inactive”.
As to `N#Cc1c(Cl)c(Cl)c(Cl)c(C#N)c1Cl`, the call was inactive.
The same measure, in the same setting: to `Clc1ccccc1-c1nnc(-c2ccccc2Cl)nn1` belongs “inactive”.
`C#CCN1C(=O)COc2cc(F)c(N3C(=O)C4=C(CCCC4)C3=O)cc21`: the compound was classed as inactive.
Still for that read-out and setting: to `N#CN` belongs “inactive”.
Turning to `CCCN(CCC)c1c([N+](=O)[O-])cc(C(F)(F)F)cc1[N+](=O)[O-]`, the compound was classed as inactive.
In the case of `O=S(=O)(O)C(F)(F)C(F)(F)C(F)(F)C(F)(F)C(F)(F)C(F)(F)C(F)(F)C(F)(F)F`, the compound was classed as inactive.
`CNC(=O)Oc1ccccc1OC(C)C`: the compound was called inactive.
Same read-out and setting: to `CNC(=O)/C=C(\C)OP(=O)(OC)OC` belongs “inactive”.
On the same count and under the same terms, to `CCOCN(C(=O)CCl)c1c(C)cccc1CC` belongs “inactive”; to `ClC1C(Cl)C(Cl)C(Cl)C(Cl)C1Cl` (stereo not given), “inactive”.
As for `COc1nn(CSP(=S)(OC)OC)c(=O)s1`, the outcome was inactive.
The same measure, in the same setting: to `Oc1cc(Cl)ccc1Oc1ccc(Cl)cc1Cl` belongs “inactive”; to `CC(C)N(C(=O)COc1nnc(C(F)(F)F)s1)c1ccc(F)cc1`, “inactive”; to `O=[N+]([O-])c1c(Cl)c(Cl)c(Cl)c(Cl)c1Cl`, “inactive”.
On the same count and under the same terms, to `COP(=S)(OC)Oc1ccc([N+](=O)[O-])cc1` belongs “inactive”; to `COP(=S)(OC)Oc1ccc(SC)c(C)c1`, “inactive”.
On the same count and under the same terms, to `CCC(C)(C)C(=O)OC1=C(c2ccc(Cl)cc2Cl)C(=O)OC12CCCCC2` belongs “inactive”; to `CC[C@H](C)[C@H]1O[C@]2(C=C[C@@H]1C)C[C@@H]1C[C@@H](C/C=C(\C)[C@@H](O[C@H]3C[C@H](OC)[C@@H](O[C@H]4C[C@H](OC)[C@@H](O)[C@H](C)O4)[C@H](C)O3)[C@@H](C)/C=C/C=C3\CO[C@@H]4[C@H](O)C(C)=C[C@@H](C(=O)O1)[C@]34O)O2` (tested in a mixture with another compound), “inactive”; to `O=C(O)CCCOc1ccc(Cl)cc1Cl`, “inactive”.
Take `CCC(C)(NC(=O)c1cc(Cl)c(C)c(Cl)c1)C(=O)CCl` (stereo not given): the compound was called inactive.
As for `CC(C)(C)C(O)/C(=C\c1ccc(Cl)cc1Cl)n1cncn1` (stereo not given), the call was inactive.
The same measure, in the same setting: to `CN1CSC(=S)N(C)C1` belongs “inactive”.
